In PubChem BioAssay (EPA / NIEHS) one finds outcome and AC50 data, which are given here for 3 compounds.

The source made the active and inactive calls. Rule for the calls: active = hit-call score of the fitted dose curve at least 0.9, where 1 is the maximum; inactive = score below 0.9.

Read-out in assay [1]: Transforming growth factor beta 1 (TGFb1), TGFB1 (gene 7040)
The assay can be described thus: BSK_KF3CT_TGFb1: BioMAP Diversity Plus: KF3CT Assay for Transforming growth factor beta 1 (TGFb1) Biomarker Activity (AID 2283072). The settings on record: primary human keratinocytes with fibroblasts; actives raise or lower the signal. The method, boiled down: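 ELISA quantifies TGF-b1 at 24 h post-dose in a primary human skin co-culture of keratinocytes and fibroblasts, with gain or loss judged against DMSO. Parallel SRB total-protein staining flags overt cytotoxicity.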

Read-out in assay [2]: C-C motif chemokine 2 (Homo sapiens) (UniProt P13500)
The assay can be described thus: BSK_KF3CT_MCP1: BioMAP Diversity Plus: KF3CT Assay for Monocyte Chemoattractant Protein 1 (MCP1/CCL2) Biomarker Activity (AID 2283073). The settings on record: primary human keratinocytes with fibroblasts; actives raise or lower the signal. The method, boiled down:
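Human keratinocyte plus foreskin fibroblast primary co-culture exposed to chemical for 24 h. MCP-1 levels measured by ELISA. Bidirectional curve fitting relative to DMSO negative control as baseline.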

Read-out in assay [3]: Matrix Metallopeptidase 9 (MMP9), MMP9 (gene 4318)
The assay can be described thus: BSK_KF3CT_MMP9: BioMAP Diversity Plus: KF3CT Assay for Matrix Metallopeptidase 9 (MMP9) Biomarker Activity (AID 2283074). Particulars: primary human keratinocytes with fibroblasts; actives raise or lower the signal. The method, boiled down:
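ELISA read-out of MMP-9 at 24 h post-dosing in a co-culture of human skin keratinocytes and foreskin fibroblasts. Gain or loss of signal was fitted in both directions against DMSO.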

Read-out in assay [4]: urokinase plasminogen activator (uPA), PLAU (gene 5328)
The assay can be described thus: BSK_KF3CT_uPA: BioMAP Diversity Plus: KF3CT Assay for urokinase plasminogen activator (uPA) Biomarker Activity (AID 2283075). Particulars: primary human keratinocytes with fibroblasts; actives raise or lower the signal. The method, boiled down:
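Skin co-culture (keratinocytes + foreskin fibroblasts), human primary; 24 h post-dose; uPA by ELISA; gain/loss fit vs DMSO baseline.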

Read-out in assay [5]: CD40, CD40 (gene 958)
The assay can be described thus: BSK_LPS_CD40: BioMAP Diversity Plus: LPS Assay for CD40 Biomarker Activity (AID 2283076). The settings on record: primary human HUVEC with PBMC; actives raise or lower the signal. The method, boiled down:
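Primary human umbilical vein endothelial cells co-cultured with peripheral blood mononuclear cells, LPS-stimulated, were dosed with chemical and read 24 h later. CD40 levels were measured by ELISA and fitted bidirectionally against DMSO as negative control and baseline.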

Read-out in assay [6]: E-selectin (Homo sapiens) (UniProt P16581)
The assay can be described thus: BSK_LPS_Eselectin: BioMAP Diversity Plus: LPS Assay for Eselectin Biomarker Activity (AID 2283077). The settings on record: primary human HUVEC with PBMC; actives raise or lower the signal. The method, boiled down:
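Human umbilical vein endothelial cells co-cultured with peripheral blood mononuclear cells under LPS stimulation; E-selectin measured by ELISA 24 h after chemical dosing. Activity fitted bidirectionally against DMSO as negative control and baseline.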

Read-out in assay [7]: Interleukin-8 (IL8), CXCL8 (gene 3576)
The assay can be described thus: BSK_LPS_IL8: BioMAP Diversity Plus: LPS Assay for Interleukin-8 (IL8) Biomarker Activity (AID 2283078). The settings on record: primary human HUVEC with PBMC; actives raise or lower the signal. The method, boiled down:
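Human umbilical vein endothelial cells co-cultured with PBMC were stimulated with LPS; IL-8 levels were measured by ELISA 24 h after chemical dosing. Activity was fitted bidirectionally against DMSO as negative control and baseline.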

A short description of assay [8]: BSK_LPS_SRB: Viability Assessment in the BioMAP Diversity Plus: LPS Assay (AID 2283079).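 Note: total protein by sulforhodamine B absorbance as a cytotoxicity measure; measured one day after compound addition.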 The settings on record: primary human HUVEC with PBMC. In short, it runs like this:
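Human umbilical vein endothelial cells co-cultured with PBMC (LPS system) were dosed for 24 h. Total protein was stained with 0.1% sulforhodamine B after 10% TCA fixation, read at 560 nm, and fitted bidirectionally against DMSO baseline.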

Read-out in assay [9]: Interleukin-1 alpha (IL1a), IL1A (gene 3552)
The assay can be described thus: BSK_LPS_IL1a: BioMAP Diversity Plus: LPS Assay for Interleukin-1 alpha (IL1a) Biomarker Activity (AID 2283080). The settings on record: primary human HUVEC with PBMC; actives raise or lower the signal. In short, it runs like this: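 Human umbilical vein endothelial cells co-cultured with peripheral blood mononuclear cells were LPS-stimulated and exposed to test chemicals for 24 h. IL-1 alpha was quantified by ELISA, with bidirectional curve fitting against DMSO as the negative control and baseline.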

Read-out in assay [10]: Monocyte Chemoattractant Protein-1 (MCP1), CCL2 (gene 6347)
The assay can be described thus: BSK_LPS_MCP1: BioMAP Diversity Plus: LPS Assay for Monocyte Chemoattractant Protein-1 (MCP1) Biomarker Activity (AID 2283081). Particulars: primary human HUVEC with PBMC; actives raise or lower the signal. The method, boiled down: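 HUVEC plus PBMC co-culture (human primary cells, LPS system) exposed to test chemical for 24 h; MCP-1 measured by ELISA. Bidirectional curve fitting against DMSO baseline; parallel SRB total-protein staining flags overt cytotoxicity.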

The nature of assay [11]: BSK_LPS_PGE2: BioMAP Diversity Plus: LPS Assay for Prostaglandin E2 (PGE2) Biomarker Activity (AID 2283082). Particulars: primary human HUVEC with PBMC; actives raise or lower the signal. The method, boiled down:
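PGE2 release measured by ELISA in an LPS-activated co-culture of human umbilical vein endothelial cells and peripheral blood mononuclear cells, read at 24 h post-dosing. DMSO served as baseline for bidirectional curve fitting.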

Read-out in assay [12]: Macrophage colony-stimulating factor (MCSF), CSF1 (gene 1435)
The assay can be described thus: BSK_LPS_MCSF: BioMAP Diversity Plus: LPS Assay for Macrophage colony-stimulating factor (MCSF) Biomarker Activity (AID 2283083). Particulars: primary human HUVEC with PBMC; actives raise or lower the signal. In short, it runs like this: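 Human umbilical vein endothelial cells co-cultured with peripheral blood mononuclear cells were exposed to compound for 24 h. M-CSF levels were measured by ELISA, and bidirectional curve fitting used DMSO as the negative control and baseline.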

Read-out in assay [13]: Tissue Factor, F3 (gene 2152)
The assay can be described thus: BSK_LPS_TissueFactor: BioMAP Diversity Plus: LPS Assay for Tissue Factor Biomarker Activity (AID 2283084). Particulars: primary human HUVEC with PBMC; actives raise or lower the signal. In short, it runs like this: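 Human umbilical vein endothelial cells co-cultured with peripheral blood mononuclear cells were dosed and stimulated with LPS. Cell-surface CD142 was quantified by ELISA at 24 h. Activity was fitted bidirectionally against DMSO baseline.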

Read-out in assay [14]: Tumor necrosis factor (Homo sapiens) (UniProt P01375)
The assay is described as follows: BSK_LPS_TNFa: BioMAP Diversity Plus: LPS Assay for Tumour Necrosis Factor alpha (TNFa) Biomarker Activity (AID 2283085). Particulars: primary human HUVEC with PBMC; actives raise or lower the signal. The method, boiled down: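 TNFa was quantified by ELISA in LPS-activated co-cultures of human endothelial cells and PBMC, 24 h post-dosing. Both increases and decreases versus DMSO were fitted.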

Read-out in assay [15]: Vascular cell adhesion molecule 1 (VCAM1), VCAM1 (gene 7412)
The assay can be described thus: BSK_LPS_VCAM1: BioMAP Diversity Plus: LPS Assay for Vascular cell adhesion molecule 1 (VCAM1) Biomarker Activity (AID 2283086). The settings on record: primary human HUVEC with PBMC; actives raise or lower the signal. The method, boiled down: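 VCAM-1 quantified by ELISA in an LPS-activated co-culture of human endothelial cells and peripheral blood mononuclear cells, read 24 h post-treatment. Fitted in both directions versus DMSO; parallel SRB staining flags overt cytotoxicity.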

Read-out in the next assay: CD38, CD38 (gene 952)
The assay is described as follows: BSK_SAg_CD38: BioMAP Diversity Plus: SAg Assay for CD38 Biomarker Activity (AID 2283087). Particulars: primary human HUVEC with PBMC; actives raise or lower the signal. In short, it runs like this: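 CD38 quantified by ELISA (fluorescence) in a superantigen-activated endothelial cell–PBMC co-culture at 24 h post-dose. Activity fitted in both directions relative to DMSO; parallel SRB and Alamar Blue cytotoxicity read-outs.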

Read-out in assay [16]: CD40, CD40 (gene 958)
The assay can be described thus: BSK_SAg_CD40: BioMAP Diversity Plus: SAg Assay for CD40 Biomarker Activity (AID 2283088). The settings on record: primary human HUVEC with PBMC; actives raise or lower the signal. In short, it runs like this:
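Human umbilical vein endothelial cells co-cultured with PBMC; CD40 levels measured by ELISA with fluorescence read-out 24 h after chemical dosing. Gain or loss of signal fitted bidirectionally against DMSO baseline.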

Read-out in assay [17]: Monocyte Chemoattractant Protein-1 (MCP1), CCL2 (gene 6347)
The assay can be described thus: BSK_SAg_MCP1: BioMAP Diversity Plus: SAg Assay for Monocyte Chemoattractant Protein-1 (MCP1) Biomarker Activity (AID 2283090). Particulars: primary human HUVEC with PBMC; actives raise or lower the signal. The method, boiled down: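 Values derive from bidirectional fitting of ELISA-measured MCP1 against DMSO controls. Readings were taken 24 h after dosing human vascular endothelial cells co-cultured with peripheral blood mononuclear cells under superantigen stimulation.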

Read-out in the next assay: CD69, CD69 (gene 969)
The assay can be described thus: BSK_SAg_CD69: BioMAP Diversity Plus: SAg Assay for CD69 Biomarker Activity (AID 2283089). Particulars: primary human HUVEC with PBMC; actives raise or lower the signal. The method, boiled down:
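Primary human vascular co-culture (umbilical vein endothelium with peripheral blood mononuclear cells) exposed to test chemical for 24 h. CD69 levels quantified by fluorescence ELISA; DMSO served as negative control for bidirectional fitting.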

Read-out in assay [18]: TIMP metallopeptidase inhibitor 2 (TIMP2), TIMP2 (gene 7077)
The assay can be described thus: BSK_KF3CT_TIMP2: BioMAP Diversity Plus: KF3CT Assay for TIMP metallopeptidase inhibitor 2 (TIMP2) Biomarker Activity (AID 2283071). Particulars: primary human keratinocytes with fibroblasts; actives raise or lower the signal. In short, it runs like this:
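TIMP-2 measured by ELISA at 24 h in human keratinocyte/fibroblast primary co-cultures exposed to chemicals. Both increases and decreases were fitted against DMSO. Parallel cultures were stained with SRB for total protein as an overt-cytotoxicity check.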

Chain of E-selectin (Homo sapiens) (P16581 whole entry, looked up): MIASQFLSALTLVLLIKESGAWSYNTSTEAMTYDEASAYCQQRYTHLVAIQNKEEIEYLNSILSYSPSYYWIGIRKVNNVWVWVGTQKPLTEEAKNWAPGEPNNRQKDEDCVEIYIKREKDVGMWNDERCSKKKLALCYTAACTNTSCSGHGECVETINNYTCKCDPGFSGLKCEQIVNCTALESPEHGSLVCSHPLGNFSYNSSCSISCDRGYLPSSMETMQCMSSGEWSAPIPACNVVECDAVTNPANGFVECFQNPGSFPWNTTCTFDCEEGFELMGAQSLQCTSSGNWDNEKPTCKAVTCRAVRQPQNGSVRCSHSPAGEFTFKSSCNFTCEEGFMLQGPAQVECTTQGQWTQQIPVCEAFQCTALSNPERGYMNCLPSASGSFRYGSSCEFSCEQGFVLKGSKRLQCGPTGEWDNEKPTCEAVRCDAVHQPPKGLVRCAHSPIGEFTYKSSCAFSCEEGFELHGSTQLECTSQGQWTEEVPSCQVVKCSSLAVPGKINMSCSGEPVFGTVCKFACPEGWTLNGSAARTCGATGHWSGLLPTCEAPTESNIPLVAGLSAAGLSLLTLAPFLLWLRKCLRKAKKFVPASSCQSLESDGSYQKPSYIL
Chain of Tumor necrosis factor (Homo sapiens) (P01375 whole entry, looked up): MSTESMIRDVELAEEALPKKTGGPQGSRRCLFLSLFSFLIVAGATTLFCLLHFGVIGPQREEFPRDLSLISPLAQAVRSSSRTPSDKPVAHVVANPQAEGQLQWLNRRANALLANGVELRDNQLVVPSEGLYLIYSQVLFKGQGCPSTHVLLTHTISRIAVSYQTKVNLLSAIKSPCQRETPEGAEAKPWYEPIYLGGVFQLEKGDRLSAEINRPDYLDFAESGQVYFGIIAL

Regarding `CSc1nnc(C(C)(C)C)c(=O)n1N`, the outcome in assay [1] was “inactive”; in assay [2] it was “inactive”; in [3], “inactive”; in [4], “inactive”; with CD40, CD40 (gene 958) [5], “inactive”; in assay [6] it was “inactive”. The result in assay [7], in [8], in assay [9], in [10], in assay [11] and in [12] was inactive. In addition, the outcome in [13] was “inactive”; in assay [14] it was “inactive”; in [15], “inactive”; with CD38, CD38 (gene 952), “inactive”; with CD40, CD40 (gene 958) [16] it was “inactive”; in [17], “inactive”.

Regarding `CCOP(=S)(OCC)SCCSCC`, the outcome in assay [1] is “inactive”; in assay [2], “inactive”; in assay [3], “inactive”; with CD40, CD40 (gene 958) [5], “inactive”; in assay [6], “inactive”; in [7] it was “inactive”. Further, the outcome in [8], in [9], in [10], in assay [11], in assay [12] and in assay [13] was inactive. The outcome in [14] was “inactive”; in assay [15], “inactive”; in the assay with CD38, CD38 (gene 952), “inactive”; with CD40, CD40 (gene 958) [16], “inactive”; in the assay with CD69, CD69 (gene 969), “inactive”; in assay [17] it was “inactive”. Besides, in assay [4], the AC50 is 29.4 µM (active).

As to `Cc1ccn2nc(S(=O)(=O)Nc3c(F)cccc3F)nc2n1`, the outcome in assay [18], in assay [1], in assay [2], in [3], in [4] and in [6] was inactive. Further, the outcome in assay [7], in [9], in assay [10], in assay [11], in assay [12] and in assay [13] was inactive. The outcome in [14] was “inactive”; in [15], “inactive”; with CD38, CD38 (gene 952), “inactive”; with CD40, CD40 (gene 958) [16] it was “inactive”; in assay [17], “inactive”. In [8], the AC50 was 1.06 µM (active).

As a reminder, the AC50 is the concentration at which the activity in the assay is half-maximal.
